Measured values: PubChem BioAssay
Active and inactive are the calls of the source. Unless noted, no stated cut-off is given here; in the data, active means inhibition above about 80%; inactive means the rest.

Key:
[1] = LFS_MB_P medulloblastoma growth inhibition, cell-based, chromothripsis tumors, cisplatin or BGB combos (AID 1671449); settings: LFS_MB_P medulloblastoma cells;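 further: cells exposed for 96 hours; 0% = vehicle DMSO and 100% = killing by high DMSO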
[2] = HDN33 neuroblastoma growth inhibition, cell-based, chromothripsis tumors, cisplatin or BGB combos (AID 1671450); settings: HDN33 neuroblastoma cells, stronger effect = higher value;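 further: cells exposed to compound for four days; 0% = vehicle DMSO and 100% = cell killing by high DMSO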
[3] = ICB984 medulloblastoma cell growth inhibition, synergistic combos for chromothripsis tumors, cisplatin or BGB combos (AID 1671451; call rule not given here;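 further: cells exposed for 96 hours before readout; 0% = vehicle DMSO and 100% = killing by high DMSO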); settings: ICB984 medulloblastoma cells, drug combinations, stronger effect = higher value
[4] = LFS_MB_1R medulloblastoma cell growth inhibition, synergistic combos for chromothripsis tumors, cisplatin or BGB combos (AID 1671452); settings: LFS_MB_1R medulloblastoma cells, stronger effect = higher value;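 further: cells exposed for 96 hours before readout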
[5] = HTB85 osteosarcoma cell growth inhibition, synergistic combos for chromothripsis tumors, BGB or cisplatin IC20 combos (AID 1671453); settings: HTB85 osteosarcoma cells, drug combinations, stronger effect = higher value;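 further: cells exposed for 96 hours before readout; 0% = vehicle DMSO and 100% = high DMSO killing control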
[6] = CRL2098 osteosarcoma cell growth inhibition, synergistic combos for chromothripsis tumors, BGB or cisplatin IC20 combos (AID 1671454); settings: CRL2098 osteosarcoma cells, drug combinations, stronger effect = higher value;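 further: cells exposed for 96 h before readout; 0% = vehicle DMSO and 100% = killing by high DMSO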
[7] = HD-MB03 medulloblastoma cell growth inhibition, synergistic combos for chromothripsis tumors, BGB or cisplatin IC20 combos (AID 1671455; in the data active means inhibition above about 83%;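 further: 0% = vehicle DMSO and 100% = high DMSO as cytotoxic control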); settings: HD-MB03 medulloblastoma cells, stronger effect = higher value
[8] = UWB1.289 ovarian carcinoma cell growth inhibition, synergistic combos for chromothripsis tumors, BGB or cisplatin combos (AID 1671456); settings: UWB1.289 ovarian carcinoma cells, stronger effect = higher value;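 further: cells exposed to compound for four days; 0% = vehicle DMSO and 100% = killing by high DMSO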
[9] = LFS_MB_2R medulloblastoma cell growth inhibition, synergistic combos for chromothripsis tumors, cisplatin combos (AID 1671457); settings: LFS_MB_2R medulloblastoma cells, stronger effect = higher value;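 further: cells exposed to compound for four days before readout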
[10] = MDA-MB-436 breast carcinoma cell growth inhibition, synergistic combos for chromothripsis tumors, BGB or cisplatin combos (AID 1671458; call rule not given here;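 further: cells exposed for 96 hours; 0% = vehicle DMSO and 100% = killing by high DMSO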); settings: MDA-MB-436 breast carcinoma growth inhibition, drug combinations, stronger effect = higher value
[11] = UWB1.289_BRCA1 ovarian cancer growth, cell-based, BGB or cisplatin combinations (AID 1671459); settings: UWB1.289 BRCA1 ovarian carcinoma, drug combinations, stronger effect = higher value
[12] = human astrocyte viability loss, single and combined drugs, cytotoxicity control for chromothriptic childhood tumor combination screen, cell-based, BGB or cisplatin IC20 combos (AID 1671460); settings: Human astrocytes, drug combinations, stronger effect = higher value;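 further: cells exposed to compounds for 96 hours before viability readout; 0% = vehicle and 100% = killing control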
[13] = growth inhibition of BT084 medulloblastoma cells, cell-based, ICGC_MB145, cisplatin and BGB IC40 combos (AID 1671461); settings: drug combinations, stronger effect = higher value;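 further: cells exposed to drugs for 96 hours; 0% = vehicle DMSO and 100% = high DMSO full killing control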
[14] = growth inhibition of RCMB18 medulloblastoma cells, cell-based, cisplatin and BGB IC40 combos (AID 1671462); settings: stronger effect = higher value;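 further: cells exposed to compound for four days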
[15] = growth inhibition of CRL1545 osteosarcoma cells, cell-based, cisplatin and BGB IC20 combos (AID 1671464); settings: stronger effect = higher value;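 further: cells exposed to compound for 96 hours before readout; 0% = vehicle DMSO and 100% = high DMSO killing control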
[16] = at 0.5 µM, stronger effect = higher value
[17] = measured here: combination with BGB IC20, at 0.005 µM
[18] = measured here: combination with BGB IC40, at 0.005 µM
[19] = measured here: combination with BGB IC40, at 0.05 µM
[20] = measured here: combination with cisplatin, at 0.5 µM, stronger effect = higher value
[21] = measured here: combination with cisplatin, at 5 µM, stronger effect = higher value
[22] = measured here: with BGB IC20 combination, at 0.5 µM
[23] = measured here: with cisplatin IC20 combination, at 0.5 µM
[24] = measured here: 5 uM single agent, at 5 µM
[25] = measured here: combination with cisplatin, at 0.5 µM
[26] = measured here: combination with cisplatin, at 5 µM
[27] = measured here: with BGB IC20, at 0.5 µM
[28] = measured here: with BGB IC20, at 5 µM
[29] = measured here: with cisplatin IC20, at 0.5 µM
[30] = measured here: with cisplatin IC20, at 5 µM
[31] = measured here: combination with BGB at IC20, at 0.5 µM
[32] = measured here: combination with cisplatin at IC20, at 0.5 µM
[33] = measured here: combo with BGB at IC20, at 0.5 µM
[34] = measured here: combo with cisplatin at IC20, at 0.5 µM
[35] = measured here: inhibition with BGB combination, at 0.05 µM
[36] = measured here: inhibition with cisplatin combination, at 0.05 µM
[37] = measured here: BGB combination, at 0.5 µM
[38] = measured here: BGB combination, at 5 µM
[39] = measured here: cisplatin combination, at 0.5 µM
[40] = measured here: cisplatin combination, at 5 µM
[41] = BGB combination, concentration series, at 5 µM
[42] = cisplatin combination, concentration series, at 5 µM
[43] = measured here: combo with BGB IC20, at 0.5 µM
[44] = measured here: combo with cisplatin IC20, at 0.5 µM
[45] = cisplatin combination, at 0.5 µM
[46] = measured here: BGB IC40 combination 0.05 uM, at 0.05 µM
[47] = measured here: BGB IC40 combination, at 0.05 µM

CCC(C)C(=O)OC1CC(C)C=C2C=CC(C)C(CCC3CC(O)CC(=O)O3)C21 (stereo unspecified)
inhibition [1, 16]: -40.1% (inactive)
inhibition [1, 17]: -11.8%
inhibition [1, 18]: -21.9%
inhibition [1, 19]: -1.78%
inhibition [1, 20]: -46.1%
inhibition [1, 21]: -44.5%
inhibition ([2]; BGB combo, at 5 µM): 63.1%
inhibition ([2]; at 0.5 µM): 21.8% (inactive)
inhibition ([2]; cisplatin combo, at 5 µM): 52.4%
inhibition [2, 22]: 26.6%
inhibition [2, 23]: 11.5%
inhibition ([2]; single agent, at 5 µM): 65.1%
inhibition ([3]; BGB IC20 combo, at 0.005 µM): 0.285%
inhibition ([3]; BGB IC40 combo, at 0.005 µM): 16.8%
inhibition ([3]; BGB IC40 combo, at 0.05 µM): 20.5%
inhibition ([3]; at 0.5 µM): -5.66% (inactive)
inhibition ([3]; cisplatin combo, at 0.05 µM): 20.5%
inhibition ([3]; cisplatin combo, at 0.5 µM): -11.6%
inhibition ([3]; cisplatin combo, at 5 µM): -5.67%
inhibition [3, 24]: -12.3%
inhibition ([4]; at 0.5 µM): 22% (inactive)
inhibition [4, 19]: -11%
inhibition [4, 25]: 12.3%
inhibition [4, 26]: 12%
inhibition ([5]; at 0.5 µM): -1.62% (inactive)
inhibition [5, 27]: -18.6%
inhibition [5, 28]: 74.3%
inhibition [5, 29]: -1.27%
inhibition [5, 30]: 74.6%
inhibition ([5]; single agent, at 5 µM): 73.5%
inhibition ([6]; at 0.5 µM): -29.5% (inactive)
inhibition [6, 31]: -33%
inhibition [6, 32]: -19.4%
inhibition ([7]; at 0.5 µM): 30.1% (inactive)
inhibition [7, 33]: 26.5%
inhibition [7, 34]: 26.8%
inhibition ([8]; at 0.5 µM): 5.25% (inactive)
inhibition [8, 35]: -16.1%
inhibition [8, 36]: 5.33%
inhibition ([9]; at 0.5 µM): -20.3% (inactive)
inhibition [9, 25]: -23.3%
inhibition [9, 26]: -7.2%
inhibition ([10]; at 0.5 µM): -16.4% (inactive)
inhibition [10, 37]: -18.4%
inhibition [10, 38]: -6.45%
inhibition [10, 39]: -23%
inhibition [10, 40]: 8.95%
inhibition [11, 41]: 23.4%
inhibition ([11]; at 0.5 µM): 3.85% (inactive)
inhibition [11, 42]: 29.3%
inhibition ([12]; at 0.5 µM): -9.68% (inactive)
inhibition [12, 43]: -8.02%
inhibition [12, 44]: -11.2%
inhibition ([13]; at 0.5 µM): 6.42% (inactive)
inhibition [13, 45]: 24.4%
inhibition ([13]; cisplatin combination, at 5 µM): 33.2%
inhibition [13, 46]: 4.47%
inhibition ([13]; single agent, at 5 µM): 25.9%
inhibition ([14]; at 0.5 µM): 1.38% (inactive)
inhibition ([14]; cisplatin combo, at 5 µM): 4.72%
inhibition [14, 47]: -3.68%
inhibition [14, 25]: 2.71%
inhibition ([14]; single agent, at 5 µM): 8.59%
inhibition ([15]; at 0.5 µM): 4.53% (inactive)
inhibition [15, 22]: 12.6%
inhibition [15, 23]: 0.492%
inhibition ([15]; single agent, at 0.05 µM): -12.7%
inhibition ([15]; single agent, at 5 µM): 11.3%

C[C@H](NC(=O)c1ccccc1N=Cc1c(O)ccc2ccccc12)c1ccccc1
inhibition [1, 16]: -32.5% (inactive)
inhibition [1, 17]: -24.4%
inhibition [1, 18]: -29.4%
inhibition [1, 19]: -11%
inhibition [1, 20]: -57.7%
inhibition [1, 21]: -10%
inhibition ([2]; BGB combo, at 5 µM): -7.69%
inhibition ([2]; at 0.5 µM): 1.7% (inactive)
inhibition ([2]; cisplatin combo, at 5 µM): -4.45%
inhibition [2, 22]: -2.8%
inhibition [2, 23]: -1.48%
inhibition ([2]; single agent, at 5 µM): 7.54%
inhibition ([3]; BGB IC20 combo, at 0.005 µM): 1.67%
inhibition ([3]; BGB IC40 combo, at 0.005 µM): -1.06%
inhibition ([3]; BGB IC40 combo, at 0.05 µM): 7.65%
inhibition ([3]; at 0.5 µM): -7.38% (inactive)
inhibition ([3]; cisplatin combo, at 0.05 µM): 3.01%
inhibition ([3]; cisplatin combo, at 0.5 µM): -7.71%
inhibition ([3]; cisplatin combo, at 5 µM): -12.4%
inhibition [3, 24]: 5.4%
inhibition ([4]; at 0.5 µM): -6.38% (inactive)
inhibition [4, 19]: -9.7%
inhibition [4, 25]: -2.62%
inhibition [4, 26]: 12.2%
inhibition ([5]; at 0.5 µM): 1.08% (inactive)
inhibition [5, 27]: 5.46%
inhibition [5, 28]: 7.19%
inhibition [5, 29]: -9.86%
inhibition [5, 30]: -2.37%
inhibition ([5]; single agent, at 5 µM): 12.6%
inhibition ([6]; at 0.5 µM): 5.5% (inactive)
inhibition [6, 31]: -35.4%
inhibition [6, 32]: 58.3%
inhibition ([7]; at 0.5 µM): 6.83% (inactive)
inhibition [7, 33]: 11.2%
inhibition [7, 34]: 5.12%
inhibition ([8]; at 0.5 µM): 17.4% (inactive)
inhibition [8, 35]: 3.84%
inhibition [8, 36]: 5.13%
inhibition ([9]; at 0.5 µM): -0.99% (inactive)
inhibition [9, 25]: 5.16%
inhibition [9, 26]: 4.48%
inhibition ([10]; at 0.5 µM): -1.91% (inactive)
inhibition [10, 37]: -7.38%
inhibition [10, 38]: -1.84%
inhibition [10, 39]: -10.5%
inhibition [10, 40]: -4.49%
inhibition [11, 41]: -2.68%
inhibition ([11]; at 0.5 µM): 1.55% (inactive)
inhibition [11, 42]: 4.86%
inhibition ([12]; at 0.5 µM): 3.33% (inactive)
inhibition [12, 43]: 4.85%
inhibition [12, 44]: -2.44%
inhibition ([13]; at 0.5 µM): -3.76% (inactive)
inhibition [13, 45]: 0.659%
inhibition ([13]; cisplatin combination, at 5 µM): -186%
inhibition [13, 46]: 5.69%
inhibition ([13]; single agent, at 5 µM): -0.461%
inhibition ([14]; at 0.5 µM): -3.35% (inactive)
inhibition ([14]; cisplatin combo, at 5 µM): -10.8%
inhibition [14, 47]: -9.58%
inhibition [14, 25]: -13.6%
inhibition ([14]; single agent, at 5 µM): 3.49%
inhibition ([15]; at 0.5 µM): -10.6% (inactive)
inhibition [15, 22]: -16.9%
inhibition [15, 23]: -9.19%
inhibition ([15]; single agent, at 0.05 µM): -20.9%
inhibition ([15]; single agent, at 5 µM): -71%
